In the library only some 3.1% were active in any assay of this set; here they are far more common.
CF NFkB inh = blocks PAF-induced NF-kB reporter in cystic fibrosis cells. inhibition, % at 5 µM. KKLEB NF-kB-GFP reporter, GFP fluorescence overnight. AID 588850. hit rate 0.86% among 360,000;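 active = at least 50% inhibition at 5 µM, scaled per plate between neutral and stimulator controls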;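 note: PAF is a Pseudomonas aeruginosa culture filtrate used as stimulus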
C8 TRAIL sens = sensitizes caspase-8 expressing cells to TRAIL; hit rate 1% among 360,000; AID 624354; NB7+C8 cells + TRAIL, ATPlite viability luminescence; inhibition (viability loss, TRAIL sensitization), % at 10 µM;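 active = compounds causing at least 50% loss of cell viability in the single-dose screen, relative to plate controls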
HIF-2a inh = inhibitors of HIF-2a; 786-0 RCC cells HIF-2a reporter, luciferase luminescence, overnight; inhibition, % at 18.8 µM; hit rate 0.72% among 360,000; AID 624352;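 active = inhibition of the luminescence signal of 40% or more relative to plate controls, in a single-dose primary screen at 18.75 µM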
Peg3 prom inh = Peg3 promoter activity inhibition; inhibition, % at 20 µM; HeLa PEG-Prom luciferase reporter, luminescence, overnight; hit rate 1.7% among 360,000;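 active = inhibition of at least 50% at 20 µM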
PPC-1+TRAIL kill = compounds killing PPC-1 cancer cells with TRAIL present (potentiator screen, no TRAIL-free arm) | cell killing (% activity), % at 4 µM or 5 µM | AID 1443 | hit rate 0.41% among 220,000 | PPC-1 cells + TRAIL, ATPLite viability luminescence;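 active = cell killing above 50% in the first pass at 4 µM, then a duplicate retest at 5 µM averaging 50% or more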
KKLEB cytotox = CF airway cell cytotoxicity counter-screen. hit rate 0.36% among 360,000. AID 602141. KKLEB CF airway cells viability, ATPlite luminescence, overnight; hits give low values; cells stimulated with P. aeruginosa culture filtrate. activity change (cytotoxicity), % at 5 µM;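 active = corrected activity change at or below -50% at 5 µM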
Mdm2 MdmX conf = confirmation of inhibitors of human Mdm2/MdmX interaction, set 2 | shares compounds with HIF-2a inh | inhibition, % at 8 µM | hit rate 99% among 740 | SaOS-2 split-luciferase Mdm2/MdmX complementation, luminescence | AID 504601;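 active = mean inhibition of the luminescence signal across two replicates at or above 26 percent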
Target sequence (O15151 whole entry, looked up): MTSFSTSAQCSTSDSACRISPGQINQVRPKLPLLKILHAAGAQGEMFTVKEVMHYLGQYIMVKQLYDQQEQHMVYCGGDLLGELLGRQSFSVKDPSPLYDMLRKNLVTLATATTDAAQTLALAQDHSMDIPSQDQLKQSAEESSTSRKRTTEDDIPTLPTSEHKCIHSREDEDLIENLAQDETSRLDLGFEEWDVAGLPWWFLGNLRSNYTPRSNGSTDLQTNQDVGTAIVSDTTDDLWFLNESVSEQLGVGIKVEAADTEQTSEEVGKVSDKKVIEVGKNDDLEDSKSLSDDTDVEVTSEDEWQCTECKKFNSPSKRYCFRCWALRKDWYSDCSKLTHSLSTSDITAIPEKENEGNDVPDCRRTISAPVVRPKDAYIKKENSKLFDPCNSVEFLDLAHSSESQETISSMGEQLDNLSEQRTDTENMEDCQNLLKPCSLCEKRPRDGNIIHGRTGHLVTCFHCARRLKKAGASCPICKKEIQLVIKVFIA
Target sequence (Q00987 whole entry, looked up): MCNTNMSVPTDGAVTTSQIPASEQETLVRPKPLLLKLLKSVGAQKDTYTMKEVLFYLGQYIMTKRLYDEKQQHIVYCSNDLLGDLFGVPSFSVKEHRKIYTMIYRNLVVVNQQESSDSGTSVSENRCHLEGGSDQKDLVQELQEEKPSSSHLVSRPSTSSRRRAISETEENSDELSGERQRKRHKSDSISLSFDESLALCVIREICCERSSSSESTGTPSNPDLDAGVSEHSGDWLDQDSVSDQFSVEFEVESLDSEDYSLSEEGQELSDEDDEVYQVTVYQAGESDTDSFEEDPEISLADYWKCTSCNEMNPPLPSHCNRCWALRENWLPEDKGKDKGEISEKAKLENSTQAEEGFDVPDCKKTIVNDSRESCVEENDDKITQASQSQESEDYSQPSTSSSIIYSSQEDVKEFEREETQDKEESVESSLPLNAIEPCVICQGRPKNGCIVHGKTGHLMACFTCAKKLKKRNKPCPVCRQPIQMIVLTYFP
HIF-2a conf = HIF-2a inhibition, single concentration confirmation; hit rate 56% among 1,800; 786-0 RCC cells, HIF-2a luciferase reporter luminescence, overnight; inhibition, % at 18.8 µM; shares compounds with HIF-2a inh;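 active = mean inhibition across four replicates of at least 40 percent at the single tested concentration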
HIF-1a counter = inhibits HIF-1a reporter, a counter-screen for HIF-2a inhibitors. inhibition, % at 18.8 µM. shares compounds with HIF-2a inh. MiaPaCa-2 HIF-1a luciferase reporter, desferoxamine, overnight. AID 651589. hit rate 72% among 1,800;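 active = mean inhibition of the reporter signal across four replicates at the single tested dose of 50% or more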
Each line names hits and unclear results; the compound was inactive in the other large screens (follow-up assays come after a bar, where shown).

CCN(CC)c1ccc(C(=O)NNC(=O)CNC(=O)c2ccco2)cc1	none (no result: PPC-1+TRAIL kill)
CCCCC(=O)NC(c1ccc(N(C)C)cc1)c1ccc2cccnc2c1O (configuration not stated)	none (no result: PPC-1+TRAIL kill)
N#Cc1cccc(-c2csc(C(O)c3ccco3)n2)c1 (configuration not stated)	none (no result: PPC-1+TRAIL kill)
COc1ccc2cc3c(N)nn(C(=O)c4ccccc4Cl)c3nc2c1	CF NFkB inh 77.2, HIF-2a inh 42.6 | Mdm2 MdmX conf 98.7 | HIF-2a conf inactive | HIF-1a counter 94.5
C=CCOc1cccc(C(=O)/C=C2/C(=O)Nc3ccccc32)c1	CF NFkB inh 86, HIF-2a inh 59, Peg3 prom inh 85, KKLEB cytotox -52 (no result: PPC-1+TRAIL kill) | HIF-2a conf 59 | HIF-1a counter 105
Cc1oc(-c2cccc(Cl)c2)nc1CN1CCC(C(=O)NCCCN2CC(C)CC(C)C2)CC1 (configuration not stated)	C8 TRAIL sens 54.4, Peg3 prom inh 91.6 (no result: PPC-1+TRAIL kill) | Mdm2 MdmX conf 103.5
COC(=O)[C@]12CCCCC=C1N(CCc1ccc(OC)c(OC)c1)C(=O)[C@H](CC(=O)NCC1CCCCC1)C2	none (no result: CF NFkB inh, Peg3 prom inh, PPC-1+TRAIL kill, KKLEB cytotox)
C=CS(=O)(=O)N(Cc1ccccc1Br)[C@H](CO)Cc1ccccc1	HIF-2a inh 44, Peg3 prom inh 84 (no result: PPC-1+TRAIL kill) | HIF-2a conf inactive | HIF-1a counter 70
Cc1ccc(C(C)C)c(OCc2ccc(-c3nnco3)cc2)c1	HIF-2a inh 69 | HIF-2a conf 71 | HIF-1a counter inactive
Cc1ccc(C(=O)N(CC(=O)NC2CCCC2)c2ccccc2F)s1	none (no result: PPC-1+TRAIL kill)
C[N+](C)(C)C[C@H](O)CC(=O)[O-]	none (no result: PPC-1+TRAIL kill)
O=C(NCC(c1ccco1)N1CCCCC1)c1cccc(S(=O)(=O)Nc2ccc(F)cc2)c1 (configuration not stated)	none (no result: PPC-1+TRAIL kill)
O=C(Cc1ccsc1)NNC(=O)c1ccc(F)cc1	none (no result: PPC-1+TRAIL kill)
O=C([C@H]1O[C@@H](n2ccc(=O)[nH]c2=O)[C@H](O)[C@@H]1O)N1CCC(F)(F)CC1	none (no result: PPC-1+TRAIL kill)
COc1ccccc1Oc1cc(C#N)c(C#N)cc1-n1nnc2ccccc21	HIF-2a inh 46.3 | HIF-2a conf inactive | HIF-1a counter 54.4
COc1cc(NS(=O)(=O)c2ccc(NC(=O)/C=C/C(=O)O)cc2)nc(OC)n1	none (no result: PPC-1+TRAIL kill)
O=C(NCCCN1CCOCC1)C(=O)N/N=C/c1c(Cl)cccc1Cl	none
CCOc1ccc2nc(Nc3nc(CSc4nnnn4-c4ccccc4)cc(=O)[nH]3)nc(C)c2c1	none
O=C(C[C@H]1C[C@H](C(=O)N2CCCCC2)[C@@]2(CCc3ccccc3)c3[nH]c4ccc(Cl)cc4c3CCN2C1=O)NCCCn1ccnc1	HIF-2a inh 76.3 (no result: PPC-1+TRAIL kill) | HIF-2a conf inactive | HIF-1a counter 98.5
CCC1NC(=O)c2cccnc2-n2c1nc1ccc(OC)cc1c2=O (configuration not stated)	none (no result: PPC-1+TRAIL kill)
Oc1c(C(Nc2cccc(C(F)(F)F)c2)c2ccncc2)ccc2cccnc12 (configuration not stated)	none
COc1ccc(/C=C2\Sc3ccc(C(=O)NCCN4CCCCCC4)cc3N(C)C2=O)cc1	none (no result: PPC-1+TRAIL kill)
Cc1ccc(Cl)cc1NC(=O)c1cc2ccccc2cc1O	CF NFkB inh 51, KKLEB cytotox -55 | Mdm2 MdmX conf 101
Cn1c(=O)c2c(nc(SCCCC#N)n2Cc2c(F)cccc2Cl)n(C)c1=O	none
O=C(Nc1ccccc1C(=O)NCc1ccco1)Nc1cccc2ccccc12	HIF-2a inh 54 | HIF-2a conf inactive | HIF-1a counter inactive
COc1ccc(C(=O)/C=C/C(=O)N(CC(=O)NC2CCCCC2)Cc2cccs2)c(O)c1	HIF-2a inh 95, Peg3 prom inh 105 | HIF-2a conf 95 | HIF-1a counter 101
CCN1CCN(CCNC(=O)c2ccc(/C=C3/Sc4ccccc4N(Cc4cccc(Cl)c4)C3=O)cc2)CC1	Peg3 prom inh 96.6 | Mdm2 MdmX conf 102.2
COc1ccc(/C=C/C(=O)C23CC4CC(CC(C4)C2)C3)cc1CN1CCOCC1	HIF-2a inh 43.7 | HIF-2a conf inactive | HIF-1a counter inactive
O=C(NC1CC1)C1CCN(S(=O)(=O)c2ccc(Cl)c([N+](=O)[O-])c2)CC1	C8 TRAIL sens 64 (no result: PPC-1+TRAIL kill) | Mdm2 MdmX conf 102
Cc1ccc(-c2nc(NCCCO)c3ccccc3n2)cc1	none (no result: PPC-1+TRAIL kill)
COCCn1c(N)c(N(Cc2ccccc2)C(=O)CSCC(=O)Nc2ccc(OC)cc2)c(=O)[nH]c1=O	none (no result: PPC-1+TRAIL kill)
CC(C)N1C(=O)/C(=C/c2nc3ccccc3c(=O)n2-c2ccccc2)c2ccccc21	HIF-2a inh 64 | HIF-2a conf 59 | HIF-1a counter 102
CCn1c(=O)n(C)c2c(=O)n(C)c(=O)n(C)c21	none (no result: PPC-1+TRAIL kill)
CC1(C2CC2)NC(=O)N(CC(=O)N2CCN(c3ccccc3Cl)CC2)C1=O (configuration not stated)	none (no result: PPC-1+TRAIL kill)
NC1=NC[C@@H](CC2CCCCC2)N1CCc1cc(C(F)(F)F)cc(C(F)(F)F)c1	C8 TRAIL sens 93, Peg3 prom inh 94 (no result: PPC-1+TRAIL kill) | Mdm2 MdmX conf 103
CCn1c(/C=C/Nc2ccccc2)[n+](CC)c2cc(Cl)c(Cl)cc21	HIF-2a inh 68.3, Peg3 prom inh 103.7 | HIF-2a conf inactive | HIF-1a counter 87.8
C/C(=N\NC(=O)c1ccc(Cl)c(Cl)c1)c1ccccn1	none (no result: PPC-1+TRAIL kill)
O=C(NNc1nc2ccccc2s1)Nc1ccc(Cl)c(Cl)c1	HIF-2a inh 40 | HIF-2a conf inactive | HIF-1a counter inactive
CC(=O)OC1CC2C(C)(C)C(=O)C=CC2(C)C2CCC3(C)C(c4ccoc4)OC(=O)C4OC43C12C (configuration not stated)	HIF-2a inh 45 (no result: PPC-1+TRAIL kill) | HIF-2a conf 42 | HIF-1a counter 59
CCc1nc2ccc(C(=O)N(CC)CCN(C)C)cn2c1N(C)Cc1nccs1	none (no result: PPC-1+TRAIL kill)
Cc1nc(SCCC(=O)O)c2cc(-c3ccccc3)sc2n1	C8 TRAIL sens 63, HIF-2a inh 85 (no result: PPC-1+TRAIL kill) | HIF-2a conf 91 | HIF-1a counter inactive
Cc1cc(S(=O)(=O)c2ccc([N+](=O)[O-])cn2)ccc1Br	CF NFkB inh 91, HIF-2a inh 93, Peg3 prom inh 107, KKLEB cytotox -73 (no result: PPC-1+TRAIL kill) | HIF-2a conf inactive | HIF-1a counter 89

Screening results as filed in PubChem.
